Chronic BCR inh = qHTS Assay to Find Inhibitors of Chronic Active B-Cell Receptor Signaling; ABC-DLBCL IkBa-CBG/CBR reporter, luminescence ratio, 4 h; AID 493014, 2011; hit rate 0.05% among 340,000; Potency, µM (series often up to 46.1 µM), for the others: at the top dose activity change, negative = inhibition, most hits filed as inhibitors; active = well fitted inhibition curve with a large enough effect in the signal ratio, with a control signal flat, not every such curve was filed as active; inconclusive = small, poorly fitted or top-dose-only effect, or effect the other way, or a change in a side signal; the % refers to the signal ratio;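 also: potency is read from the fitted curve at half-maximal effect; plate controls were basal doxycycline-induced cells for no effect and cells given 10 µM MG132 for full effect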
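TMD8 ABC-DLBCL cells carrying doxycycline-inducible green luciferase fused to IkappaBalpha plus unfused red luciferase were exposed to compounds (up to 46 uM) for 4 hrs at 37C. Activity came from the overlap-corrected green/red luminescence ratio.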
IL1B secr inh = qHTS for Inhibitors of Inflammasome Signaling: IL-1-beta AlphaLISA Primary Screen. THP-1 LPS/ATP IL-1B secretion, AlphaLISA, 16 h; active compounds read low. hit rate 4.7% among 360,000. activity change, % at 57.5 µM; in the data active = activity change below about -50%; inconclusive = mostly about -30% to -49%; also: % is scaled to controls: 0 for no effect and ±100 for the full control effect
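THP-1 cells pretreated 1 hr with compounds (up to 57.5 uM final), then stimulated with LPS (250 ng/mL final) plus ATP (1.25 mM final); secreted IL-1B measured by AlphaLISA after 16 hr, decreased signal indicating inhibition.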
SW480 rerep = A quantitative high throughput screen for small molecules that induce DNA re-replication in SW480 colon adenocarcinoma cells | SW480 DNA re-replication, Hoechst DNA content imaging, 48 h | Potency, µM (top dose mostly 46.1 µM), for the others: at the top dose re-replication activation, most hits filed as activators | hit rate 1.8% among 340,000; also: potency is read from the fitted curve at half-maximal effect; % of control where 0% means no effect; nearly all actives have a fitted effect of over 55% in size
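Quantitative HTS format with DMSO vehicle controls; 48 hr drug incubation at 37 C, then 40 min Hoechst staining and scanning imager measurement at 405 nm excitation.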
MCF10A rerep = A quantitative high throughput screen for small molecules that induce DNA re-replication in MCF 10a normal breast cells; hit rate 2.9% among 350,000; AID 624296, 2012; Potency, µM (series often up to 46.1 µM), for the others: top-dose activity, positive = re-replication, actives largely listed as activators; MCF 10A DNA re-replication, Hoechst nuclear intensity, 48 h; also: potency is read from the fitted curve at half-maximal effect; % of control where 0% means no effect; nearly all actives have a fitted effect of over 50% in size
DT40 TDP1 CPT = qHTS for Inhibitors of human tyrosyl-DNA phosphodiesterase 1 (TDP1): qHTS in cells in presence of CPT. chicken DT40 Tdp1-/-;hTDP1 cells + 20 nM CPT, ATP luminescence, 48 h. AID 686979, 2013. Potency, µM (titrated, usually from 46.2 µM), for inactives: top-dose activity change, negative = growth inhibition, actives largely listed as inhibitors. hit rate 12% among 420,000; also: potency is read from the fitted curve at half-maximal effect; % is scaled to controls: 0 for no effect and ±100 for the full control effect; nearly all actives have a fitted effect of over 55% in size
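Chicken DT40 Tdp1-/- cells stably complemented with human TDP1 were seeded at 400 cells/well in medium containing 20 nM camptothecin, exposed to pin-transferred compounds, and grown at 37 °C for at least 48 hr. Viability was read as ATP luminescence.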
DT40 TDP1 no CPT = qHTS for Inhibitors of human tyrosyl-DNA phosphodiesterase 1 (TDP1): qHTS in cells in absence of CPT. DT40 Tdp1-/- hTDP1 cells, no CPT, ATP luminescence, 48 h. hit rate 15% among 420,000. AID 686978, 2013. Potency, µM (highest dose often 46.2 µM), inactives show at the highest dose activity change, negative = growth inhibition, most hits filed as inhibitors; also: potency is read from the fitted curve at half-maximal effect; % is scaled to controls: 0 for no effect and ±100 for the full control effect; nearly all actives have a fitted effect of over 55% in size
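Readout: luminescence from CellTiter-Glo after 30 min in the dark at RT. Cells: DT40 Tdp1-/- with stable hTDP1, 400/well. Exposure: compounds alone, ≥48 hr, 37 °C.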
* marks the source's active call; other numbers are inactive results; ? = inconclusive; . = not tested or not shown; [ ] = dose if it differs, or a comment. Hits are enriched below; roughly 19% of the tested compounds scored in any of these assays. Unless noted, calls follow the shape of the dose curve; as a rule, active = well fitted curve in the direction sought with a large enough effect; inconclusive = small, poorly fitted or top-dose-only effect, or another doubt; inactive = no such curve, though single readings can be large; an effect the other way counts as inactive or inconclusive.

SMILES | Chronic BCR inh | IL1B secr inh | SW480 rerep | MCF10A rerep | DT40 TDP1 CPT | DT40 TDP1 no CPT
Cc1ccc(OCC(=O)Nc2cc(S(=O)(=O)N3CCOCC3)ccc2Cl)c([N+](=O)[O-])n1 | 0% | 1 | -8% | 1% | -6% | -5%
N#Cc1nc2ccccc2n1OCc1ccccc1 | . | ? | . | . | -1% | ?
O=C(CSc1nc2nn(-c3ccccc3)c(=O)c-2c2n1CCCCC2)c1ccc(O)c(O)c1 | ? | 74 | ? | 7% | ? | ?
Cc1ccc(NC(=O)CSCc2cnn(-c3ccccc3)c2-n2cccc2)c(C)c1 | . | . | . | . | ? | 16µM*
O=C(c1ccco1)N1CCCC(c2nc3c(nnn3Cc3ccccc3)c(=O)[nH]2)C1 (stereo not given) | 12% | 16 | -15% | -8% | 5% | 4%
COC(=O)Cn1cc(C(=O)C(C)(C)C)c2ccccc21 | 7% | -74* | -4% | 0% | 2% | 1%
Cn1nnnc1SCCCNCc1cc(Br)ccc1OCc1ccccc1 | . | . | . | . | 23µM* | 10µM*
O=C(NCCO)c1cccc(Nc2nc(-c3ccccc3)c3cc(Cl)ccc3n2)c1 | ? | ? | 16µM* | ? | ? | ?
Cn1cccc1C(=O)N1CCC[C@@]2(CCN(Cc3ccccc3)C2)C1 | . | . | . | . | -6% | -18%
COC(=O)C1=C(C)NC2=C(C(=O)CCC2)C1c1coc2ccccc2c1=O (stereo not given) | ? | -1 | 1% | -13% | 1% | -23%
COc1nc(C)cc(C)c1S(=O)(=O)c1ccccc1C | 1% | 42 | -2% | 0% | -2% | 0%
O=C(c1cccc(F)c1)N1CCC2(CC1)CN(c1ncccn1)C2 | . | . | . | . | ? | -17%
CC1=CC(=C2C(=O)c3ccccc3C2=O)C=C(C)N1Cc1ccco1 | 20% | -62* | 0% | 9% | -22% | 21µM*
Fc1ccc(-c2nc3c4ccccc4ccn3c2Cc2ccsc2)cc1 | . | 23 | . | . | 15µM* | 15µM*
CC12CCC(=O)N1C(C(=O)NCCN1C(=O)S/C(=C\c3ccc(F)cc3)C1=O)CS2 (stereo not given) | ? | -63* | 11% | 2% | ? | ?
Cn1c(NCc2ccco2)nc2c1c(=O)n(Cc1ccc(Cl)cc1Cl)c(=O)n2C | 1% | 16 | 16µM* | ? | ? | ?
Cc1c(C(=O)Nc2ccc(Oc3ccccc3)cc2)sc2nc3n(c(=O)c12)CCC3 | ? | -14 | 5% | -3% | ? | 18µM*
Fc1ccc2c(c1)Sc1ccc(Cl)cc1CC2N1CCN(CCC2OCCO2)CC1 (stereo not given) | . | -75* | ? | ? | ? | 18µM*
COc1ccc(CN2[C@@H](CC(C)=O)c3cc(C(F)(F)F)ccc3S2(=O)=O)cc1 | . | 17 | 1% | 20% | 16µM* | 21µM*
COc1ccc(C)cc1S(=O)(=O)NCC(c1cccnc1)N1CCc2ccccc2C1 (stereo not given) | 6% | 4 | -6% | 1% | -28% | -12%
O=C(c1[nH]c(C(F)(F)F)nc1-c1ccccc1)N1CCOCC1 | . | 12 | . | . | 1% | -14%
Cc1cc(NCc2ccccn2)n2nc(C)c(-c3ccccc3)c2n1 | -11% | -15 | ? | 6% | 0.052µM* | 0.046µM*
N=c1sccn1CC(=O)Nc1ccccc1Sc1ccccc1 | 3% | -55* | 8% | -4% | -21% | ?
CCC(=O)N(Cc1cc2c(C)cc(C)cc2[nH]c1=O)C1CCCCC1 | ? | -14 | 6% | 11% | ? | ?
COc1ccc(-c2noc(C3CCCN(C(=O)c4ccc(F)cc4)C3)n2)cc1 (stereo not given) | -4% | ? | 5% | 18% | ? | ?
SMILES | Chronic BCR inh | IL1B secr inh | SW480 rerep | MCF10A rerep | DT40 TDP1 CPT | DT40 TDP1 no CPT
CCOc1cc(NC(=S)NC)c(OCC)cc1NC(=O)c1ccco1 | 5% | -6 | 2% | 6% | -6% | -7%
CCOc1ccc(N2CC(C(=O)Nc3nnc(CC)s3)CC2=O)cc1 (stereo not given) | 0% | 18 | -22% | 1% | 0% | 0%
CCOC(=O)c1c(NC(=S)N2CCN(C)CC2)sc(C)c1-c1ccccc1 | 0% | ? | ? | 26µM* | ? | ?
Cc1ccc2nc(NCC(=O)O)nc(-c3ccccc3)c2c1 | 13% | -3 | -1%[9.22 µM] | 22% | ? | -12%
Cc1cc(-n2c(C)cc(C(=O)CSc3ccccn3)c2C)no1 | 4% | 3 | -20% | -12% | ? | ?
CCCCSCCCNC(=O)CCCN1C(=O)c2ccccc2Sc2ncccc21 | -6% | -23 | 2% | 4% | ? | 16µM*
O=C(Nc1ccc2nc(SCC(=O)N3CCc4ccccc43)sc2c1)c1ccccc1 | . | . | . | . | 5.8µM* | 2.3µM*
COc1cccc2sc(=NC(=O)CS(=O)(=O)c3ccc(F)cc3)n(C)c12 | -7% | 14 | 2% | 1% | ? | 12µM*
Cc1ccc(NN2C(=O)C=C(c3ccc(Cl)cc3)C2=O)cc1 | ? | -103* | ? | 15µM* | 5.8µM* | 4.1µM*
CCOC(=O)C1(Cc2ccc(Cl)cc2)CCN(Cc2nccn2CC)CC1 | -2% | -12 | 22% | 17% | 21µM* | ?
CCOC(=O)CCSc1nc(-c2ccc3c(c2)OCO3)cc(C(F)(F)F)c1C#N | 0% | 24 | -5% | 5% | -21% | ?
COc1ccc(CN2C(=O)c3ccc(C(=O)O)cc3C2=O)cc1 | 5% | 8 | 2% | -2% | -23% | -3%
CCOc1ccc(Nc2cc(C)nc3c(C)cccc23)cc1 | -1% | -63* | 1%[9.22 µM] | 12% | ? | ?
CCOC(=O)c1oc2ccccc2c1COC(=O)C(C)NC(=O)c1ccco1 (stereo not given) | 0% | 26 | -17% | -2% | ? | ?
CCc1nc2ccc(C(=O)N(C)CCCN(C)C)cn2c1N(C)C(=O)C1CCCCC1 | . | 0 | . | . | -7% | -11%
